The text below walks through data of PubChem BioAssay (NCATS).

Assay [1] has as its target Tumor susceptibility gene 101 protein (Homo sapiens) (UniProt Q99816). Put plainly: qHTS Assay for Iinhibitors of HIV-1 Budding by Blocking the Interaction of PTAP/TSG101: Hit Validation (AID 651600). Note: potency is the fitted concentration of half-maximal effect; nearly all actives have a fitted effect of over 70% in size. The procedure, abridged: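 FITC-PTAP peptide (50 nM final) binding to Tsg101 binding domain (10 uM final) was measured by polarization after 20 min at r.t. with compounds, in 10 mM HEPES pH 7.5 buffer with 0.15 M NaCl and 0.01% Tween 20.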

The target of assay [2] is Rap guanine nucleotide exchange factor 3 (Homo sapiens) (UniProt O95398). In words: Confirmatory qHTS for antagonist of cAMP-regulated guanine nucleotide exchange factor 3 (EPAC1) (AID 1645880).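 Note: plate controls were DMSO only for no effect and full effect of the ATA control for full effect; nearly all actives have a fitted effect of over 55% in size.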 The note with it: EPAC1 Rap1B-BODIPY-GDP exchange, fluorescence; activity, negative = inhibition: at 115 µM (top of the series). The essentials: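 Released BODIPY-GDP fluoresces less than Rap1-bound BODIPY-GDP; the signal is followed at 480/540 nm at 5-min intervals over 30 min, after 5 min at room temperature. Reactions contain 100 nM EPAC1, 250 nM RAP1B-BODIPY-GDP and 50 uM GDP; results are normalized to ATA and DMSO.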
Sequence of Rap guanine nucleotide exchange factor 3 (Homo sapiens) (O95398 whole entry, looked up): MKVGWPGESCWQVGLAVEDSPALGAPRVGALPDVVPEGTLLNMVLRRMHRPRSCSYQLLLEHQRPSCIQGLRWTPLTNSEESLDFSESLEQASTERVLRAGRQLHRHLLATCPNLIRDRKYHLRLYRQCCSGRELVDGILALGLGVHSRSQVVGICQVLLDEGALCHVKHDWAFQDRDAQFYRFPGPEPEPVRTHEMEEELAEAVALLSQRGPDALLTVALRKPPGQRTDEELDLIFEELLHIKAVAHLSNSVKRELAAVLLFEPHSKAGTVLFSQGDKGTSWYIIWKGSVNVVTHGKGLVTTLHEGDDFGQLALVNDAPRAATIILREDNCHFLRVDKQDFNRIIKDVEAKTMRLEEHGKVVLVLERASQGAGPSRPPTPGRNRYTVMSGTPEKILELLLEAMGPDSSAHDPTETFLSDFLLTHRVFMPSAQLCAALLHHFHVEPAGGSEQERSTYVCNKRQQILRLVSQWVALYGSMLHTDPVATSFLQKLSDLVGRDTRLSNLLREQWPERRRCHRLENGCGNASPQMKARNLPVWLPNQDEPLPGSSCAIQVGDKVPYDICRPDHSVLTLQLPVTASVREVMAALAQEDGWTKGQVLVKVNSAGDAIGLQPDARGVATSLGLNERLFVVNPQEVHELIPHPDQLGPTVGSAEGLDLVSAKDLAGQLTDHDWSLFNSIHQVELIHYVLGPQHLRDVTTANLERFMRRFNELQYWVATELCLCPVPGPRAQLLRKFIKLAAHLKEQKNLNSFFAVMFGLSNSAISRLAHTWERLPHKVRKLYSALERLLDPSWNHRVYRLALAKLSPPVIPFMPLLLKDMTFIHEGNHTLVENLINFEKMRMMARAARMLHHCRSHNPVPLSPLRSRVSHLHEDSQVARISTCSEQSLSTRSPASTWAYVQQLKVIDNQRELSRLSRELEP
Background: In qHTS, concentration-response curves come from the screen itself.

Assay [3] deals with Rap guanine nucleotide exchange factor 4 (Homo sapiens) (UniProt Q8WZA2). In words: Confirmatory qHTS for antagonist of cAMP-regulated guanine nucleotide exchange factor 4 (EPAC2) (AID 1645885). For activity change, negative = inhibition: % is set by controls: 0 for no effect and ±100 for the full control effect. Note: nearly all actives have a fitted effect of over 25% in size. Note: potency is the fitted concentration of half-maximal effect.
Sequence of Rap guanine nucleotide exchange factor 4 (Homo sapiens) (Q8WZA2 whole entry, looked up): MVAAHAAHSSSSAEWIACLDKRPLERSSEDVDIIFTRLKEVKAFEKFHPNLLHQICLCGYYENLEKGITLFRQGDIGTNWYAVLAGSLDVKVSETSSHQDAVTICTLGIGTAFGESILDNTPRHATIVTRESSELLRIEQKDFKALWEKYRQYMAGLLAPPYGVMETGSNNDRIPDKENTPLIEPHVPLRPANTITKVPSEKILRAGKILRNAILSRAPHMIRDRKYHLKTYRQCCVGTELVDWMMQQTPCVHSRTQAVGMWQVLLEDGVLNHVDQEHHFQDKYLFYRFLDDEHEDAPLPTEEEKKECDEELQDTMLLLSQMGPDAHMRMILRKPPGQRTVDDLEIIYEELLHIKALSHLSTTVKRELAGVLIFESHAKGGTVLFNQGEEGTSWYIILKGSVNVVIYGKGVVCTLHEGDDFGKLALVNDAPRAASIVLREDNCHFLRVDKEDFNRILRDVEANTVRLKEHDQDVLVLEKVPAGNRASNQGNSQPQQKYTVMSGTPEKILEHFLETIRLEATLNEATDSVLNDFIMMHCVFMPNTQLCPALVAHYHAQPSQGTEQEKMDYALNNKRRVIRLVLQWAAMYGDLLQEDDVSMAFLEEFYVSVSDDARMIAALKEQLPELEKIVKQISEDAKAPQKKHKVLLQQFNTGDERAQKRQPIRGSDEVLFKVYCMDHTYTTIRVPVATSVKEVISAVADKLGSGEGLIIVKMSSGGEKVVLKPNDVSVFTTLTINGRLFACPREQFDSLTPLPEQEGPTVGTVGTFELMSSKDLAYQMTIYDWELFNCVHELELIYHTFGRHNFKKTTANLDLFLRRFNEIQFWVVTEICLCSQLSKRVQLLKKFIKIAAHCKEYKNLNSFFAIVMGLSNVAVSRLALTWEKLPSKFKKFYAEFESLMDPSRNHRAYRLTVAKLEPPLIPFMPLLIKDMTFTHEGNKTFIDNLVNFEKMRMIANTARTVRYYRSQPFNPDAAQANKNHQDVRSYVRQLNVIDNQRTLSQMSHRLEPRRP
The target of assay [4] is Rap guanine nucleotide exchange factor 3 (Homo sapiens) (UniProt O95398). In words: Counterscreen qHTS for antagonist of cAMP-regulated guanine nucleotide exchange factor 3 (EPAC1) (AID 1645888). Note: % of control where 0% means no effect. The procedure, abridged: (§1)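 Measured: fluorescence of BODIPY-GDP bound to Rap1B, which falls as exchange proceeds. Conditions include 50 uM competing GDP, 5 and 30 min reads, and a later cAMP challenge for antagonist detection.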

For assay [5] the target is unchanged. In words: Counterscreen qHTS for agonist of cAMP-regulated guanine nucleotide exchange factor 3 (EPAC1) (AID 1645889). For activation: % of control where 0% means no effect. Note: nearly all actives have a fitted effect of over 40% in size. Note: potency is the fitted concentration of half-maximal effect. The procedure, abridged: as §1
In general terms: The purpose of a counterscreen is to sort out artefacts and off-target activity.

Assay [6] has as its target Cytochrome P450 2C9 (Homo sapiens) (UniProt P11712). Put plainly: qHTS Assay for Inhibitors and Substrates of Cytochrome P450 2C9 (AID 883). Note: % is set by controls: 0 for no effect and ±100 for the full control effect; nearly all actives have a fitted effect of over 60% in size. The procedure, abridged: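 A luminogenic readout tracked human CYP2C9 (10nM) converting deoxyluciferin (100uM, at KM) in 25mM KPO4 during 60 min at 37C with regenerated NADPH. Values normalized to 57uM sulphaphenazole as complete inhibition.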

Assay [7] concerns the target Cytochrome P450 2D6 (Homo sapiens) (UniProt P10635). Put plainly: qHTS Assay for Inhibitors and Substrates of Cytochrome P450 2D6 (AID 891). Note: potency is the fitted concentration of half-maximal effect; nearly all actives have a fitted effect of over 60% in size. The essentials:
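Luminescent read-out of luciferin formed by 5 nM human CYP2D6 demethylating 30 uM Luciferin-ME EGE (Km level) over 60 min at room temperature after NADPH regeneration addition. Data normalized to full inhibition by 1.43 uM quinidine.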

Assay [8] deals with Dual specificity protein kinase CLK4 (Homo sapiens) (UniProt Q9HAZ1). Put plainly: qHTS Assay for Inhibitors of CDC-like Kinase 4 (ADP-FP Assay) (AID 1795).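 Note: recombinant human CLK4 phosphorylating RS repeat peptide at 1 µM ATP; % is set by controls: 0 for no effect and ±100 for the full control effect; nearly all actives have a fitted effect of over 60% in size.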 The essentials:
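Kinase activity was measured as ADP production using Transcreener orange tracer (4 nM) and ADP antibody (1 ug/mL) fluorescence polarization, with ADP calculated from a calibration curve. The 1 h reaction contained 6.25 nM Clk4, 1 uM ATP and 100 uM RS peptide at pH 7.5 with Mg2+.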

Assay [9] has as its target Tyrosyl-DNA phosphodiesterase 1 (Homo sapiens) (UniProt Q9NUW8). In words: Confirmation Assay for Inhibitors of Tyrosyl-DNA Phosphodiesterase (TDP1) (AID 489007). Note: potency is the fitted concentration of half-maximal effect; nearly all actives have a fitted effect of over 40% in size. To be noted: recombinant human TDP1 enzymatic activity, dose-response. The essentials: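 AlphaScreen read-out: streptavidin donor and anti-FITC acceptor beads (10 ug/ml) bind intact substrate, so Tdp1 removal of tyrosine-FITC lowers signal. Enzyme 1 nM, substrate 15 nM, 5 min reaction at room temperature after 15 min compound preincubation.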

A short description of assay [10]: qHTS for Inhibitors of the vitamin D receptor (VDR): Hit Validation using a Texas Red Assay (AID 602201). Note: % is set by controls: 0 for no effect and ±100 for the full control effect. The essentials: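 Fluorescence polarization (Ex 595/Em 615 nm) of Texas Red (7 nM) with 1.5 uM VDR-LBD and LG19078 (final concentrations). Compounds were incubated for 2 hours at room temperature.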
For assay [11], the target named is Bifunctional 3'-5' exonuclease/ATP-dependent helicase WRN (Homo sapiens) (UniProt Q14191). In words: qHTS for Inhibitors of WRN Helicase: Confirmatory Assay for Cherry-picked Compounds. (AID 720497). Note: potency is the fitted concentration of half-maximal effect; nearly all actives have a fitted effect of over 65% in size. To be noted: WRN helicase DNA unwinding, fluorescence kinetic. The essentials:
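Kinetic fluorescence helicase read-out (525 nm excitation, 598 nm emission) on a forked duplex substrate at 100 nM with 2 mM ATP. Enzyme: 20 nM WRN, exposed to compound for 15 min at room temperature. Responses normalized to buffer-only and positive-control wells.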

Assay [12] in a line: qHTS for Inhibitors of WRN Helicase: Thiazole Orange DNA Binding Counterscreen (AID 720499).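 Note: drop in dye fluorescence marks compound binding to DNA; % is set by controls: 0 for no effect and ±100 for the full control effect; nearly all actives have a fitted effect of over 60% in size.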 The essentials: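 Mixture of 100 nM thiazole orange and 50 nM unlabeled DNA exposed to compound 15 min at room temperature. Dye displacement monitored by 480/530 nm fluorescence, identifying nonspecific DNA binders.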
The target of assay [13] is RecQ-like DNA helicase BLM (Homo sapiens) (UniProt P54132). Put plainly: qHTS for Inhibitors of WRN Helicase: BLM Helicase Counterscreen for WRN Inhibitors (AID 720503). To be noted: Recombinant BLM helicase DNA unwinding, red fluorescence. The essentials:
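BLM (1 nM) was preincubated with compounds for 15 min at room temperature in Tris-HCl pH 8.0, 50 mM NaCl, 2 mM MgCl2 buffer. Unwinding started with 100 nM DNA and 2 mM ATP (final); red fluorescence was read twice, 15 min apart.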

Assay [14] deals with Flap endonuclease 1 (Homo sapiens) (UniProt P39748). In words: qHTS Assay for the Inhibitors of FEN1: Confirmatory Assay for Cherry-picked Compounds (AID 720498). To be noted: FEN1 flap cleavage, TAMRA/BHQ2 fluorogenic DNA substrate. The essentials:
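Human FEN1 (10 nM reagent) was preincubated with compounds for 15 min at room temperature, then 50 nM final double-flap DNA substrate (5'-TAMRA flap, BHQ-2 quencher strand) was added. Fluorescence (ex 525/em 598 nm) was read at 0 and 15 min.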

Assay [15] concerns the target DNA polymerase kappa (Homo sapiens) (UniProt Q9UBT6). Put plainly: qHTS for Inhibitors of Polymerase Kappa: Confirmatory Assay for Cherry-picked Compounds (AID 720501). Note: potency is the fitted concentration of half-maximal effect. To be noted: purified Pol-kappa, fluorescent strand-displacement substrate. The essentials:
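Human Pol-kappa, dispensed at 10 nM, was preincubated with compounds for 15 min at room temperature. Reactions were started with primer/template substrate (50 nM final) carrying a TAMRA reporter strand and BHQ-2-quenched template, and fluorescence (ex 525/em 598 nm) was read at 0 and 10 min.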

A short description of assay [16]: NCATS anti-infectives library activity on HEK293 viability as a counter-qHTS vs the C. elegans viability qHTS (AID 1745854). Note: % is set by controls: 0 for no effect and ±100 for the full control effect. The procedure, abridged: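 CellTiter-Glo luminescence, read on a CCD imager, scored viability of HEK293 cells after 24 hr compound exposure at 37C. Library tested in several concentrations, 1:5 steps, up to 41.7 uM; digitonin served as control.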

The target of assay [17] is Rap guanine nucleotide exchange factor 3 (Homo sapiens) (UniProt O95398). In words: Confirmatory qHTS for agonist of cAMP-regulated guanine nucleotide exchange factor 3 (EPAC1) (AID 1645881).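 Note: EPAC1 catalysed release of BODIPY-GDP from Rap1B seen as fluorescence loss; 100% = effect of cAMP agonist control; nearly all actives have a fitted effect of over 75% in size.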
In assay [18] the target is Rap guanine nucleotide exchange factor 4 (Homo sapiens) (UniProt Q8WZA2). In words: Confirmatory qHTS for agonist of cAMP-regulated guanine nucleotide exchange factor 4 (EPAC2) (AID 1645884).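 Note: nucleotide exchange releases bodipy-GDP from Rap1 and this lowers its fluorescence; % is set by controls: 0 for no effect and ±100 for the full control effect; nearly all actives have a fitted effect of over 65% in size.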

Records with an inconclusive call do not appear. A number with no mark means an inactive call. This is one part of the list. Active and inactive are the calls of the source. Calls come from the whole dose curve; as a rule, active = well fitted curve in the direction sought with a large enough effect; inconclusive = small, poorly fitted or top-dose-only effect, or another doubt; inactive = no such curve, though single readings can be large; an effect the other way counts as inactive or inconclusive.

Sequence of Tyrosyl-DNA phosphodiesterase 1 (Homo sapiens) (Q9NUW8 whole entry, looked up): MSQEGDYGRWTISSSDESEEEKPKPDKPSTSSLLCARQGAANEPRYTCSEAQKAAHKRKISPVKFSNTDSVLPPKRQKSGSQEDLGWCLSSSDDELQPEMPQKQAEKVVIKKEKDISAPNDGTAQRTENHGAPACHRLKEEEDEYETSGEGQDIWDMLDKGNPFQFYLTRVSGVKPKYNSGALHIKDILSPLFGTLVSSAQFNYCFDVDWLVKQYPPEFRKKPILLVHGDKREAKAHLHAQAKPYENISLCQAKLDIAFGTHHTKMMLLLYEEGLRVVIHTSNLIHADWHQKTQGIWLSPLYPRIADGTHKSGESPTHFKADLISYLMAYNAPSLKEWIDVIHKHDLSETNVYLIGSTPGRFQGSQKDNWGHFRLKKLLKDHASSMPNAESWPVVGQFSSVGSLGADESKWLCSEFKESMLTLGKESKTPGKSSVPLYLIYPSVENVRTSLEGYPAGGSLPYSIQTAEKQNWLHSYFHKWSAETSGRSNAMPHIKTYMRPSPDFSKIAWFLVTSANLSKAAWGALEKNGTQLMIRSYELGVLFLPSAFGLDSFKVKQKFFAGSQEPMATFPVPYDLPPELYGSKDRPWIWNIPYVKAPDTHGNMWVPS
Sequence of RecQ-like DNA helicase BLM (Homo sapiens) (P54132 whole entry, looked up): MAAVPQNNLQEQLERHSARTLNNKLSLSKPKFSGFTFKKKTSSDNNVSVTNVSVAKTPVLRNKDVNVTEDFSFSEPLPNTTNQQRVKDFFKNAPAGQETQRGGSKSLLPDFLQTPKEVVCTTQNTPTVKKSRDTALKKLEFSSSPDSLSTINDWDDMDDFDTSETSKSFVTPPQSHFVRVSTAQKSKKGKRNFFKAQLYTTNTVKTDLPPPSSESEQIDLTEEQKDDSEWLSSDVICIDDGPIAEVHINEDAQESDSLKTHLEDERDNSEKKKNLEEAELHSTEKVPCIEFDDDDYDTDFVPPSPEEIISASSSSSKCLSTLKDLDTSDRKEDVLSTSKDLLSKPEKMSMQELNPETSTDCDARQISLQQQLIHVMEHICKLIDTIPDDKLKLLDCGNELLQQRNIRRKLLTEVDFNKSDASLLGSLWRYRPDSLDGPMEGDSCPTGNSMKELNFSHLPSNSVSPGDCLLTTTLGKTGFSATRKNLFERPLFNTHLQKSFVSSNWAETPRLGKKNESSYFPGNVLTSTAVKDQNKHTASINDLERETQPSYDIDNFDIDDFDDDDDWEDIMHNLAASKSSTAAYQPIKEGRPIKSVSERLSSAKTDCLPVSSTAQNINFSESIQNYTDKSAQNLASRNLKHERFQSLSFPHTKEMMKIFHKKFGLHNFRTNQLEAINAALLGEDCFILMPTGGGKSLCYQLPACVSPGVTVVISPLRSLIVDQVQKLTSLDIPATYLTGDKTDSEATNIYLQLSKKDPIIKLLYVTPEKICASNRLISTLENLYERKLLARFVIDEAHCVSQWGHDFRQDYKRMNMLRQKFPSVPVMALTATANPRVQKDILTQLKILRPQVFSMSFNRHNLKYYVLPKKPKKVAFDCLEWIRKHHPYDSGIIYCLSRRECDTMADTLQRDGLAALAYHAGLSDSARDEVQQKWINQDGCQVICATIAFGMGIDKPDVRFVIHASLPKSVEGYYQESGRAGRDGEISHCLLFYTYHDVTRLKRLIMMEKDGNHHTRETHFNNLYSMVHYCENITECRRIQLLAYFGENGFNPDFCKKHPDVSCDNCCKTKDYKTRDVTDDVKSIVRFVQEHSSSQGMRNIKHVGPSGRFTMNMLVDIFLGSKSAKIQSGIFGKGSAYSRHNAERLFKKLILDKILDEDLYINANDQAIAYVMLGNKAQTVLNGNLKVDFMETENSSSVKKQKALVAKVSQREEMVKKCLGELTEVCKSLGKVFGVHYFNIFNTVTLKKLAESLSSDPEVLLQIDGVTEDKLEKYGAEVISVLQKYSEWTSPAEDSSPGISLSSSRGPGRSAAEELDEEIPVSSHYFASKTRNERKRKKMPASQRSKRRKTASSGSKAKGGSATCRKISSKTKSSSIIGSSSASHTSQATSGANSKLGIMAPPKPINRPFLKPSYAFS
Sequence of Dual specificity protein kinase CLK4 (Homo sapiens) (Q9HAZ1 whole entry, looked up): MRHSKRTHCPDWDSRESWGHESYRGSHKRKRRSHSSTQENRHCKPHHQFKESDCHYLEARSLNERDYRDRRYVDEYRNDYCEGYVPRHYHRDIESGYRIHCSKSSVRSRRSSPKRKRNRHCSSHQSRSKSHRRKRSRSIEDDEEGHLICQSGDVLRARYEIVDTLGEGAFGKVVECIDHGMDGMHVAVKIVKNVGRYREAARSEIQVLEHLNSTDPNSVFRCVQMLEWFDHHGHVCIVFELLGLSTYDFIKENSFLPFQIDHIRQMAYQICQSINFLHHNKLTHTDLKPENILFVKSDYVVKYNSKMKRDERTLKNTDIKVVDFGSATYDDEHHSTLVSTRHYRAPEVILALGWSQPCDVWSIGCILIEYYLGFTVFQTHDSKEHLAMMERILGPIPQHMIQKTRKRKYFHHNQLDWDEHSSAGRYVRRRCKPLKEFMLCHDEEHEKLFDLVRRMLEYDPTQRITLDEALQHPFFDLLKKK
Sequence of Cytochrome P450 2C9 (Homo sapiens) (P11712 whole entry, looked up): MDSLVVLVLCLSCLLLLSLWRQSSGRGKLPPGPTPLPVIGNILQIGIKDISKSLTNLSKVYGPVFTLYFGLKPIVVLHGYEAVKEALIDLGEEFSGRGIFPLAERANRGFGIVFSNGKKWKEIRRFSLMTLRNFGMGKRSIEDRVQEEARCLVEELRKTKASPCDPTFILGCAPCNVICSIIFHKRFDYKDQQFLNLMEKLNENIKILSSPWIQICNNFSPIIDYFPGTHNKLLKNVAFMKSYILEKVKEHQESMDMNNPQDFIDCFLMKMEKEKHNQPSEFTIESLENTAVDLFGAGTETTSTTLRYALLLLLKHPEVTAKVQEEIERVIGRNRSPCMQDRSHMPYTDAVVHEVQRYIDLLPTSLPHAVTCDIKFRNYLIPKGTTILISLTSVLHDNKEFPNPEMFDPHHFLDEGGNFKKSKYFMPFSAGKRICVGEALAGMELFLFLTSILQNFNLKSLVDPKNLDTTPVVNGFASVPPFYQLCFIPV

For the compound `O=C1CCN2C=Nc3cccc4ccc1c2c34`, the Potency is 6.51 µM (active) in [1] and 11.2 µM (active) in assay [5]. In addition, the Potency entry in [2] and in assay [3] was “inactive” each time. Moreover, the activity change, negative = inhibition in [4] was 142% [at 30.8 µM].
Take `CCN1CCN(c2ccc(S(=O)(=O)N3CCCCC3)cc2NC(=O)c2cccc(OC(F)F)c2)CC1`: the Potency entry in [2], in assay [3], in assay [4] and in assay [5] was “inactive” in each case.
Consider `COc1cccc(Nc2ncc3nc(-c4ccc(F)cc4)c(=O)n(CCC#N)c3n2)c1`, for which, in assay [6], the Potency entry was “inactive”.
Take `CCNc1ncc2nc(-c3cccs3)c(=O)n(CCC#N)c2n1`: the Potency in assay [7] was 1.26 µM (active). In addition, the Potency entry in assay [8] is “inactive”.
For `O=C(O)c1ccc(COc2ccccc2/C=C2/NC(=O)N(c3cccc(Cl)c3)C2=O)cc1`, the Potency in assay [9] was 10 µM (active).
For the compound `O=[N+]([O-])c1c(Nc2ccccn2)cc(Cl)c2nonc12`, in assay [10], the Potency entry is “inactive”.
For `COc1cccc(/C=N/NC(=O)c2[nH]nc3c2CCc2ccccc2-3)c1O`, the Potency is 21.5 µM (active) in assay [11] and 6.81 µM (active) in assay [13]. The compound was classed as inactive in assay [12].
Consider `Cn1ccc(=Nc2ccc(NC(=O)c3ccc(N=c4ccn(C)c5ccc([N+](=O)[O-])cc45)cc3)cc2)cc1`, for which the Potency in [14] is 9.53 µM (active); in assay [15], 4.23 µM (active).
With `COc1cccc(Nc2nnc(-c3cc4ccc(O)cc4oc3=O)s2)c1`, the Potency result in assay [16] was “inactive”.
With `CC1CCN(C2(O)C(=O)Nc3ccc(Br)cc32)CC1` (stereo unspecified), the Potency result in assay [2] and in [5] was “inactive” in each case.
As to `Cc1ccc(C)n1-c1nn(S(=O)(=O)c2ccccc2)c2cccc(F)c12`, the Potency result in [17] and in assay [18] was “inactive” each time. In addition, in [3], the Potency was 13.5 µM (active).
For the compound `O=S1(=O)CCOC[C@H](CC2CCCCC2)N1Cc1cccc(C(F)(F)F)c1`, the Potency entry in assay [17] and in [3] was “inactive” in each case. For the same compound, the activation in assay [18] was 4.69% [at 17.1 µM, percent relative to cAMP agonist control].
Regarding `NS(=O)(=O)c1ccc2c(c1)C1C=CCC1C(C1CC=CCC1)N2` (stereo unspecified), the Potency result in assay [17] and in assay [3] was “inactive” each time. Also, the activation in [18] was 6.51% [at 17.1 µM, percent relative to cAMP agonist control].
For `CN(C)c1ccc(C(=O)Nc2sc(Nc3ccccc3)nc2C(N)=O)cc1`, the Potency result in assay [17], in assay [18] and in [3] was “inactive” each time.
In the case of `CCCCNC(=O)C[C@@H]1C[C@@]2(C(=O)OC)CCCCC=C2N(Cc2cccc3ccccc23)C1=O`, the Potency result in assay [17] and in assay [18] was “inactive” in each case.
In the case of `CSc1cccc(N2CC(C(=O)Nc3cccc(S(=O)(=O)N4CCCC4)c3)CC2=O)c1` (stereo unspecified), the Potency result in assay [17] and in assay [3] was “inactive” throughout. In addition, in assay [18], the activation was 4.48% [at 17.1 µM, percent relative to cAMP agonist control].
`COC(=O)c1ccc(CSc2nc3scc(-c4cccs4)c3c(=O)[nH]2)o1`: the Potency result in assay [17], in assay [18] and in assay [3] was “inactive” in each case.
On to `CCOc1cc(S(=O)(=O)Nc2ccccc2CC)ccc1Cl`, for which the Potency result in assay [17] is “inactive”. The activation in assay [18] is 8.65% [at 17.1 µM, percent relative to cAMP agonist control].
For `c1ccc(-c2onc(-c3ccco3)c2-c2ccc3[nH]ccc3c2)cc1`, the Potency result in [17] and in assay [18] was “inactive” in each case.
On to `CCCCC[C@H]1CN(Cc2ccccc2)C(=O)[C@@H]1CC(=O)NCc1ccc(OC)cc1`, for which the Potency entry in assay [17] and in [18] was “inactive” in each case. Also, the Potency in assay [3] was 44.1 µM (active).
Regarding `CC[N+](C)(C)c1ccc(/C=C/c2ccnc3ccccc23)cc1`, the Potency result in [17] and in assay [18] was “inactive” throughout.
As for `CC(NS(=O)(=O)OCC(Cl)(Cl)Cl)c1ccc(C(C)(C)C)cc1` (stereo unspecified), the Potency result in assay [17] and in assay [3] was “inactive” each time. In addition, the activation in [18] is 4.78% [at 17.1 µM, percent relative to cAMP agonist control].
Take `CC1CC(C)CN(C(=S)SCc2nc(N)nc(Nc3ccccc3)n2)C1` (stereo unspecified): the Potency entry in [17] and in assay [18] was “inactive” each time.
